Sampled rows, rich in hits. Any-hit rate of the full collection: about 10%.
PTEN del growth: growth suppressors of cells with PTEN tumor suppressor deletion; HCT116 PTEN-null viability, CellTiter-Glo, 60 h; stronger effect = lower value; 140,000 tested, 1.2% active; viability, % at 10 µM;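 active = viability at or below a set limit, 4 SD under the median of all tested compounds, cut at about 3.7% in these data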;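 note: PTEN knockout HCT116 line with beta catenin targeted HCT116 as companion control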
p97 ATPase inh: blocks human p97 ATPase activity. 220,000 tested, 0.42% active. P55072. recombinant p97 ATPase, Kinase-Glo ATP luminescence, 3 h. inhibition, % at 8 µM; in the data active = inhibition above about 15%;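 note: 0% = DMSO vehicle and 100% = wells lacking enzyme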
L major viab: inhibitors of Leishmania major promastigote growth; Leishmania major promastigotes, resazurin fluorescence viability; 200,000 tested, 9% active; inhibition, % at 10 µM; in the data active = inhibition above about 50%;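 note: promastigotes grown with compound for 44 hours at 28 °C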
HCT116 bCat-KO: beta-catenin-lacking colon tumor cell growth suppression. HCT116 beta-catenin knockout viability, CellTiter-Glo, 60 h; stronger effect = lower value. viability, % at 10 µM. 140,000 tested, 1.5% active. AID 818;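 active = viability at or under a set limit, the compound median less 4 SD, cut at about 6% in these data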;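 note: 0% = Hyamine 1622 control at 20 µM and 100% = untreated cell control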
Insulin prom inh: TRM-6 insulin promoter activity inhibition; 130,000 tested, 0.9% active; inhibition, % at 2 µM; TRM-6 cells (human fetal islet line), insulin promoter-eGFP reporter, imaging; reporter expression induced with tamoxifen;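 active = inhibition above the mean plus 3 SD, with well images judged a real hit on visual review, cut at about 60% in these data, passing the limit was not always enough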
ROMK mod: human ROMK K+ channel modulation, primary screen | Tet-inducible ROMK, thallium flux fluorescence; actives lie on both sides | AID 1918 | B-score at 10 µM | P48048 | 130,000 tested, 2% active;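 active = signal ratio slope over the read window, or its plate-corrected B-score, at least 3 SD from the plate mean, either direction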;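 note: B-score of the F/F0 ratio slope over 7 to 12 s after thallium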
Target sequence (P48048 whole entry, looked up): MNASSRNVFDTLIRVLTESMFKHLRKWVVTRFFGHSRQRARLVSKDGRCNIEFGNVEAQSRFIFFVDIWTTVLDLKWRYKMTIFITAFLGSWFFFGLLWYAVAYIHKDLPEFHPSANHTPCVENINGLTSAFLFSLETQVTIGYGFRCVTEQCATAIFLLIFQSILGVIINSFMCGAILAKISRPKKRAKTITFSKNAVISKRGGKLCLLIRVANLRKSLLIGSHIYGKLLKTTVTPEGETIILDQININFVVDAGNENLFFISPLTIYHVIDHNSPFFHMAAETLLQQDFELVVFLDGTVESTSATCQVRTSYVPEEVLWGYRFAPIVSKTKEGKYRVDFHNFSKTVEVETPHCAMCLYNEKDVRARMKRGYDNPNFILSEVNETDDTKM
The depositor's hits bear a star; · = no result given.

SMILES | PTEN del growth | p97 ATPase inh | L major viab | HCT116 bCat-KO | Insulin prom inh | ROMK mod
Cc1cc(N/N=C/c2cccc(Cl)c2)nc(NCc2ccccc2)n1 | 22.8 | 1.4 | 77.1* | 40.8 | · | ·
C=CCc1cccc(/C=N/NC(=O)CNc2ccccc2OC)c1O | · | 3.3 | -9.9 | · | -50.0 | 1.16
COc1cccc(/C=N/NC(=O)CSCC(=O)Nc2ccccc2)c1O | 11.6 | 1.9 | 99.0* | 6.6 | -27.6 | ·
Cc1cc(F)ccc1N1CCC(N2CCN(C(C)C)C(CCO)C2)CC1 (stereo unspecified) | · | 1.1 | 98.2* | · | · | 0.987
COc1ccc(F)cc1S(=O)(=O)Nc1ccc(C)cc1 | 63.8 | -3.8 | 23.1 | 68.1 | 13.6 | ·
O=C(CN1C(=O)C(=O)N(Cc2ccccc2)C1=O)Nc1ccc(F)c(Cl)c1 | · | 6.3 | -1.1 | · | · | -0.172
COc1ccc(N2CCN(C(CNC(=O)C(=O)NCCC3=CCCCC3)c3ccco3)CC2)cc1 (stereo unspecified) | 67.4 | 2.0 | 86.2* | 72.8 | -6.9 | -0.365
CCOc1ccc(Nc2cc(C)nc(-n3nc(C)cc3C)n2)cc1 | 15.3 | 0.5 | 90.4* | 20.5 | -185.7 | 2.73*
O=C1/C(=C/c2ccc(Cl)cc2)NC(=S)N1Cc1cccnc1 | · | 4.8 | 83.7* | · | · | ·
Cc1ccc(NC(=O)NNC(=O)C2CCN(Cc3ccc(F)cc3Cl)CC2)cc1 | · | 3.9 | -11.9 | · | 13.3 | -0.0161
O=C1C2CC=CCC2C(=O)N1c1cccc(OS(=O)(=O)c2ccc3ccccc3c2)c1 (stereo unspecified) | 102.4 | 4.3 | -3.4 | 99.8 | 15.2 | 0.00441
COc1ccc(CNC(=O)c2sc3nc4c(c(C(F)(F)F)c3c2N)CCC4)cc1 | 96.0 | 2.9 | -1.5 | 91.2 | -47.7 | ·
COc1cc(/C=N/Nc2ccc(Cl)c(C(=O)O)c2)ccc1OCC(=O)N1C(C)CCCC1C (stereo unspecified) | · | 1.6 | -4.1 | · | -16.7 | 0.499
N/N=C(/Cc1nc2ccccc2[nH]1)c1ccc([N+](=O)[O-])cc1 | · | -0.7 | 39.4 | · | · | 0.15
COCCOC(=O)C(C#N)c1nc2ccccc2nc1N1CCN(Cc2ccccc2)CC1 (stereo unspecified) | 75.7 | -3.8 | 17.2 | 75.7 | · | ·
ON/C=N/C(=S)Nc1ncc(C(F)(F)F)cc1Cl | · | 0.3 | 89.7* | · | · | 0.315
COC(=O)c1cccc(NC(=O)c2ccc(S(=O)(=O)N3CCN(C)CC3)cc2)c1 | 83.4 | -3.4 | -0.5 | 76.4 | 33.3 | 0.0288
O=C(C1CCCN(S(=O)(=O)c2cccc3nonc23)C1)N1CCN(c2cccc(Cl)c2)CC1 (stereo unspecified) | 38.9 | 0.7 | 92.6* | 47.5 | 12.3 | -1.26
O=C(N/N=C/c1ccc2c(c1)OCO2)c1cc(-c2ccccc2Cl)nc2ccccc12 | 96.1 | -2.5 | 55.9* | 94.0 | 33.3 | -0.352
CCc1c(C)c(C#N)c2nc3ccccc3n2c1-n1nc(C)cc1C | 88.3 | -2.7 | 0.5 | 86.0 | -55.6 | -0.256
Cc1nc(NC(=O)c2csc3ccccc23)sc1C | 66.8 | 0.2 | 59.6* | 72.2 | · | ·
O=C(NCC(c1cccnc1)N1CCN(c2ccccc2F)CC1)C1CCCCC1 (stereo unspecified) | 88.2 | 1.5 | 71.4* | 82.4 | -14.3 | 0.665
COc1cccc(/C=C/C(=O)OCC(=O)NCCc2ccccc2)c1 | · | -1.2 | -7.5 | · | · | ·
COc1ccccc1CNCC(O)(c1ccc(Cl)cc1)c1ccc(Cl)cc1 | 25.1 | 2.8 | 100.5* | 31.4 | · | -0.0575
COCCn1c(SCC(=O)NCc2ccco2)nnc1-c1c[nH]c2ccccc12 | 93.8 | -2.4 | -7.2 | 92.2 | · | ·
SMILES | PTEN del growth | p97 ATPase inh | L major viab | HCT116 bCat-KO | Insulin prom inh | ROMK mod
O=C(COc1ncnc2c(Cl)cc(Cl)cc12)NCCC1=CCCCC1 | 90.0 | 2.9 | 99.7* | 97.4 | -18.6 | 0.244
CCn1c2ccc(OC)cc2c2nc3ccccc3nc21 | 72.8 | -3.5 | 9.1 | 61.9 | 25.0 | -0.0474
Cn1cc(C(=O)c2ccc(Cl)cc2Cl)cc1C(=O)N/N=C(\N)COc1cccc(C(F)(F)F)c1 | 7.9 | 0.8 | -7.3 | 5.2* | -10.3 | -0.566
Cc1cc(C)c2oc(C(=O)N(Cc3ccccc3)C3CCS(=O)(=O)C3)cc(=O)c2c1 (stereo unspecified) | · | 0.5 | · | · | · | ·
Cc1nc(CN2CCCCC2)cc(=O)[nH]1 | · | -0.8 | -8.6 | · | · | 0.00716
CN(Cc1ccccc1)c1nc2c(c(=O)[nH]c(=O)n2C)n1CCOc1ccccc1 | 73.8 | 1.1 | 55.1* | 67.8 | -35.7 | -2.54
Cc1ccc(-c2cnc(NCc3cc4c(cc3[N+](=O)[O-])OCO4)n2C)cc1C | · | 7.7 | 94.6* | · | -15.4 | ·
CCn1ccnc1CN(C)Cc1cn(-c2cc(C)ccc2C)nc1-c1ccccc1 | · | -1.5 | 93.0* | · | · | -1.43

Screening results: PubChem BioAssay, several laboratories
